Hits are enriched below; roughly 2.2% of the tested compounds scored in any of these assays.
Ba/F3 V617F tox – reduce viability of Ba/F3 cells dependent on JAK2V617F. Ba/F3 EpoR-JAK2V617F viability, ATP luminescence. inhibition, % at 5.6 µM. 1.1% of 220,000 active. AID 1446;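 active means inhibition above the campaign mean plus 3 SD over all tested compounds, cut at about 24% in these data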;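 further: cytokine-independent growth of Ba/F3 cells driven by EpoR plus mutant JAK2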
IEC-6 tox – kills IEC-6 intestinal cells in KLF5 counter-screen; IEC-6 cytotoxicity, luminescence viability; inhibition, % at 5 µM; 0.78% of 290,000 active; in the data active means inhibition above about 22%
APP transl inh – APP translation inhibition; SH-SY5Y APP 5'UTR-luciferase reporter, luminescence; inhibition, % at 2 µM; 0.82% of 190,000 active; AID 1285;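 active means inhibition above a set limit, derived from the sample mean plus 3 SD, cut at about 45% in these data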
BaF3 tox – counter-screen for JAK2V617F inhibitors: parental Ba/F3 viability inhibitors | 1.1% of 220,000 active | AID 1486 | CellTiter-Glo ATP luminescence | inhibition, % at 5.6 µM;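 active means inhibition above a per-campaign cutoff, the mean inhibition of all tested compounds plus 3 SD, cut at about 27% in these data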
aSyn 5UTR inh – 5' untranslated region of α-synuclein, MLPCN primary screen. alpha-synuclein 5'UTR reporter, inhibitor activity. inhibition, % (tested at 7.5 µM). 0.82% of 300,000 active; in the data active means inhibition above about 60%;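 further: H4 neuroglioblastoma cells stably carrying SNCA 5'UTR luciferase fusion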
KLF5 inhibitor – inhibitors of KLF5 expression | DLD-1 KLF5 promoter-luciferase reporter, luminescence | inhibition, % at 5 µM | 0.23% of 290,000 active | AID 1700;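 active means inhibition above a per-plate limit of that plate's mean compound inhibition plus 3 SD, cut at about 60% in these data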;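 further: higher means less KLF5 promoter-driven luciferase light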
Numbers stand for hits; 0 = inactive; - = no result shown.

SMILES | Ba/F3 V617F tox | IEC-6 tox | APP transl inh | BaF3 tox | aSyn 5UTR inh | KLF5 inhibitor
CCCCCCCCCCCCCCCC[n+]1cccc(C(=O)N(CC)CC)c1 | 59 | 0 | 0 | 62 | 0 | 0
CC(C)Oc1ccc(S(=O)(=O)N2CCOCC2)cc1NC(=O)CN1C(=O)NC2(CCCC2)C1=O | - | 0 | - | - | 0 | 0
CCc1ccc(-c2nnn(CCC(=O)OC)n2)cc1 | 0 | 0 | 48 | 0 | 77 | 0
O=C(Oc1coc(CSc2ncccn2)cc1=O)c1cccs1 | 0 | 0 | 0 | 0 | 0 | 0
Cc1ccc2nc(Cl)nc(-c3ccccc3)c2c1 | 0 | 0 | 0 | 0 | 0 | 0
CCc1ccc2nc(SCC(=O)N3CC(=O)Nc4ccccc43)c(C#N)cc2c1 | 0 | 0 | 94 | 0 | 0 | 0
O=C(c1cc2sccc2n1Cc1ccc(F)cc1)N1CCCc2ccccc21 | 0 | 0 | 58 | 0 | 0 | 0
N#CCSc1nc2ccccc2c2nc3ccccc3n12 | 63 | 0 | 0 | 49 | 0 | 0
c1ccc2c(c1)CC(N1CCCCC1)c1ccccc1S2 (centres undefined) | - | - | - | - | 90 | -
CCC1=Nc2cc(C(=O)NCCCOC(C)C)ccc2Sc2ccccc21 | 0 | 0 | 0 | 0 | 0 | 0
COc1ccc(-c2cc3nc(C)cc(N)n3n2)cc1 | 0 | 22 | 0 | 0 | 0 | 0
COc1cc(C2NC(=O)NC3=C2C(=O)OC3)cc(OC)c1OC (centres undefined) | 0 | 0 | - | 0 | 0 | 0
CCCCN(C(=O)c1cc(S(=O)(=O)N2CCOCC2)ccc1Cl)c1c(N)n(CC(C)C)c(=O)[nH]c1=O | - | - | - | - | 0 | -
O=C(CCC1CCCNC1)c1ccccc1 (centres undefined) | - | 0 | - | - | 0 | 0
C/C(=N/Nc1ccc([N+](=O)[O-])cc1)c1ccc(C)cc1C | 0 | 0 | 0 | 0 | 0 | 0
CC1(C)N=C(N)NC(Nc2ccccc2)=N1 | 94 | 0 | 0 | 98 | 0 | 0
CC1=C(Sc2nc3ccccc3[nH]2)C(=O)NC(C)(C)C1 | 0 | 0 | 48 | 0 | 0 | 0
COc1ccccc1CNC(=O)C1CCN(c2ncnc3c2nc2n3CCCCC2)CC1 | - | 0 | - | - | 0 | 0
Cc1cc(N/N=C/c2c(O)ccc3ccccc23)nc(-c2ccccc2O)n1 | 0 | 0 | 58 | 0 | 72 | 0
CC1(C)N=C(N)N=C(N)N1c1ccc(F)cc1F | 29 | 0 | 0 | 36 | 0 | 0
O=C(c1ccc(-n2ccnc2)cc1)N1CCCC(CO)(Cc2cccc(Cl)c2)C1 (centres undefined) | - | 0 | - | - | 0 | 0
S=C(Nc1ccccc1)N1CCN(Cc2ccccc2)CC1 | 0 | 0 | - | 39 | 0 | 0
CCOC(=O)c1c(NC(=O)C[n+]2ccc(N(C)C)cc2)sc(C)c1C | 29 | 0 | 0 | 35 | 0 | 0
Cc1cccc(C(=O)O/N=C(\N)c2ccccn2)c1 | - | 0 | - | - | 70 | 0
CC(NC(=O)Nc1nnc(C(F)(F)F)s1)(C(F)(F)F)C(F)(F)F | 37 | 0 | 0 | 40 | 0 | 0
SMILES | Ba/F3 V617F tox | IEC-6 tox | APP transl inh | BaF3 tox | aSyn 5UTR inh | KLF5 inhibitor
COc1ccc(CCNC(=O)CCS(=O)(=O)c2ccc3c(c2)oc(=O)n3C)cc1OC | - | 0 | - | - | 0 | 0
CC(=O)n1c(Cl)c(NC(=O)CCl)c2ccccc21 | 0 | 0 | 75 | 0 | 0 | 0
Cc1ccc(C(=O)O/N=C(\N)c2ccccn2)cc1 | - | 0 | - | - | 65 | 0
COc1cnc(-c2ccccn2)nc1N(C)C | 0 | 0 | 0 | 0 | 99 | 0
COc1ccc(C2=[N+](C)CCn3cccc32)c(OC)c1 | 77 | 0 | 0 | 67 | 0 | 0
Cc1ccc(C)c(N(C(=O)c2snc(C(N)=O)c2N)C(C(=O)NCC2CCCO2)c2ccc(C)o2)c1 (centres undefined) | - | 0 | - | - | 0 | 0
O=C(Nc1ccc(Oc2ccccc2)cc1)C1CC1 | 0 | 0 | 0 | 0 | 0 | 0
O=C1c2ccccc2C(=O)C1c1ccc2ccccc2n1 | 0 | 0 | 0 | 0 | 94 | 0
Cc1cc(O)c(C(C)C)cc1NC(=O)c1ccccc1Cl | 0 | 0 | 45 | 0 | 0 | 0
COc1ccccc1N1CCN(C(=O)c2ccc(N3CCCCS3(=O)=O)cc2)CC1 | - | 0 | - | - | 0 | 0
COc1cccc(NC(=O)N2CCCC2C(=O)NC23CC4CC(CC(C4)C2)C3)c1 (centres undefined) | - | 0 | - | - | 0 | 0
COCCCNC(CC(=O)Nc1cc(C)cc(C)c1)C(=O)O (centres undefined) | - | - | - | - | 0 | -
COc1ccc(OC)c(N2C(N)=NC(N)=NC23CCCC3)c1 | 0 | 0 | 0 | 0 | 0 | 0
O=C(Nc1ccc(F)c(Cl)c1)Nn1cnnc1 | - | 0 | - | - | 0 | 0
CC(C)(C)c1ccc(OCCNCc2ccccc2)cc1 | - | 0 | - | - | 0 | 0
CCCCCCCCCCCCCCCC[n+]1ccc(/C=N/O)cc1 | 98 | 0 | 0 | 64 | - | 0
Cc1ccc(NC(=O)C2CCCN2S(=O)(=O)c2ccc(-c3ccc(=O)[nH]n3)s2)c(C)c1 (centres undefined) | - | 0 | - | - | 0 | 0
COc1ccc(/C=N/NC(=O)c2[nH]c3ccc(Br)cc3c2-c2ccccc2)c(C(=O)O)c1OC | 0 | 0 | - | 0 | 0 | 0
C#CC[N+]1(CC#Cc2ccc(C#CC[N+]3(CC#C)CCOCC3)cc2)CCOCC1 | 0 | 0 | 0 | 0 | 0 | 0
CC(=O)Nc1nc2ccccc2n1CCOc1ccccc1Cl | 0 | 0 | 0 | 0 | 73 | 0
CC(C)(C)C(=O)Nc1nnc(COc2ccc(Cl)cc2)s1 | 0 | 0 | - | 0 | 0 | 0
CCc1ccc(OCC(=O)NNC(=S)NC(=O)C2CCCCC2)c(Br)c1 | - | 0 | - | - | 0 | 0
N#C/C(=C/c1ccc(N2CCOCC2)o1)c1nc2ccccc2[nH]1 | 0 | 0 | 0 | 0 | - | 0
O=C(NC(CSCc1ccccc1)C(=O)N/N=C/c1ccc(O)cc1O)c1ccc([N+](=O)[O-])cc1 (centres undefined) | 0 | 0 | 50 | 0 | 84 | 0
CC(C)n1cnnc1SCC(=O)NC(=O)c1ccccc1 | - | - | - | - | 0 | -
SMILES | Ba/F3 V617F tox | IEC-6 tox | APP transl inh | BaF3 tox | aSyn 5UTR inh | KLF5 inhibitor
COc1ccccc1C(=O)Nc1nc2ccc(S(C)(=O)=O)cc2s1 | 0 | 0 | 0 | 0 | 0 | 0
O=C(CCCN1C(=O)/C(=C/c2ccc3c(c2)OCO3)SC1=S)Nc1cccc(C(=O)O)c1 | - | 0 | - | - | 73 | 0
Cc1ccnc(NC(=O)C2COc3ccccc3O2)c1 (centres undefined) | 0 | 0 | 0 | 85 | 0 | 0
N#C/C(=C\c1ccc(N2CCOCC2)o1)c1ccccc1 | 0 | 0 | 0 | 29.6 | 0 | 0
C[n+]1ccccc1COc1ccc(C(C)(C)C)cc1 | 73 | 0 | 0 | 68 | 0 | 0
COc1ccc2nc(NC(=O)CSc3nc(C)cc(=O)[nH]3)sc2c1 | 0 | 0 | 60 | 0 | 0 | 0
Cc1ccc(C(=O)N/C(=C\c2cn(C)c3ccccc23)C(=O)NCCCN2CCOCC2)cc1 | - | 0 | - | - | 0 | 0
COC(=O)c1nn(-c2ccc3c(c2)OCO3)cc1O | 0 | 0 | 0 | 0 | 0 | 0
Clc1ccc(-c2cnc3n2CCCCC3)cc1 | 0 | 0 | 0 | 0 | 0 | 0
C/C(=N\NC(=O)COc1ccccc1-c1ccccc1)c1ccccn1 | 0 | 0 | 62 | 0 | 114 | 0

Source: PubChem (several laboratories)
